PubChem BioAssay (NCATS)
Where a SMILES comes first, the peptide text is derived from it. [ ]: non-standard residue; d: D form. The star is where a group is joined. Benzoyl(4-tBu) = CC(C)(C)c1ccc(C(=O)*)cc1; Lys(Et2) = CCN(CC)CCCC[C@H](N)C(=O)O

Assay: qHTS drug screen for cell cycle checkpoint inhibitors in PARPi-resistant BRCA-mutant ovarian cancer cell lines. (AID 1963452)
Conditions: PEO1/OlaR viability, CellTiter-Glo luminescence, 96 h; measured here: PEO4 Z-AUC; stronger effect = lower value
Procedure, shortened: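 PEO1, PEO4 and PEO1/OlaR ovarian cancer cells, 600 per well, exposed 96 h at 37C to a dilution series. Viability read by CellTiter-Glo luminescence, normalized to DMSO and empty wells; activity summarized as Z-AUC.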

| SMILES | Z-AUC |
| --- | --- |
| CC[C@@]1(O)C(=O)OCc2c1cc1n(c2=O)Cc2c-1nc1ccccc1c2CCNC(C)C | -1.65 |
| COc1ccc2[nH]c3c(c2c1)CCN[C@]31CS[C@@H]2c3c(OC(C)=O)c(C)c4c(c3[C@H](COC1=O)N1[C@@H]2[C@H]2c3c(cc(C)c(OC)c3O)C[C@@H]([C@@H]1O)N2C)OCO4 | -2.86 |
| CCC(C)CNCC(=O)N1CCc2sccc2C1c1cccc(C)n1 (stereo unspecified) | -0.749 |
| CS(=O)(=O)c1ccc(-c2cnc(NCc3ccco3)n3cnnc23)cc1 | 1.01 |
| O=c1c(-c2ccc(O)cc2)coc2c([C@@H]3O[C@H](CO)[C@@H](O)[C@H](O)[C@H]3O)c(O)ccc12 | 1.37 |
| CCC(=O)O[C@]1(C(=O)CO)CC[C@H]2[C@@H]3CCC4=CC(=O)CC[C@]4(C)[C@H]3CC[C@@]21C | 1.13 |
| O=S(=O)(Nc1ccc(-c2cccnc2)c2cccnc12)c1cccc(C(F)(F)F)c1 | 0.396 |
| O=C(O)c1ccccc1-c1ccc(/C=c2\sc3nc4cc(Br)cnc4n3c2=O)o1 | -0.895 |
| O=c1[nH]nc2c3c(cccc13)NC(CN1Cc3ccccc3C1)=N2 | -0.251 |
| O=C([O-])C[O-].[Pt+2] | 1.5 |
| Cc1cc(O)cc2c1[C@]1(C)CC[C@H]3C(C)(C)CCC[C@]3(C)[C@H]1C2 | 1 |
| N=C1S/C(=C\c2ccc(-c3ccc4c(c3)C(=O)NC4=O)o2)C(=O)N1c1ccc(Br)cc1 | 0.462 |
| CCN(CC)CCCC[C@H](NC(=O)[C@H](CC(C)C)NC(=O)[C@H](C)NC(=O)[C@H](Cc1ccccc1)NC(=O)c1ccc(C(C)(C)C)cc1)C(=O)N[C@@H](CO)C(=O)OC ({Benzoyl(4-tBu)}-FAL[Lys(Et2)]S-OMe) | -0.0734 |
| CO[C@H]1/C=C/O[C@@]2(C)Oc3c(C)c(O)c4c(O)c(c5c(nc6cc(C)ccn65)c4c3C2=O)NC(=O)/C(C)=C\C=C\[C@H](C)[C@H](O)[C@@H](C)[C@@H](O)[C@@H](C)[C@H](OC(C)=O)[C@@H]1C | -1.09 |
| COC(=O)[C@H]1[C@@H](O)[C@@]2(O)c3c(OC)cc(O[C@@H]4O[C@@H]([C@@H](O)CO)CO[C@H]4OC)cc3O[C@@]2(c2ccc(OC)cc2)[C@@H]1c1ccccc1 | 0.648 |
| COc1nc(N)nc2c1ncn2C1OC(CO)C(O)C1O (stereo unspecified) | -0.286 |

| SMILES | Z-AUC |
| --- | --- |
| O=C(CCCCCCC(=O)N/N=C/c1ccc(N(c2ccccc2)c2ccccc2)cc1)NO | 0.729 |
| O=C(O)CCNc1cc(N2CCc3ccccc3CC2)nc(-c2cccnc2)n1 | 0.897 |
| Cc1cc(-c2cnn3c(NCC4CC(C)(O)C4)cc(Oc4cccnc4)nc23)ccc1C(=O)NC1CC1 (stereo unspecified) | -0.202 |
| CC(C)n1c(=O)cc(N[C@@H](C)c2ccccc2)[nH]c1=O | 1.05 |
| O=C(O)C[C@H]1CCc2c1[nH]c1ccc(OCc3ccc(C4CCCC4)c(C(F)(F)F)c3)cc21 | 0.948 |
| Cn1cc(/C=C/C(=O)c2cccc(F)c2)cc1/C=C/C(=O)NO | 0.291 |
| Nc1nccc(-c2c(-c3ccc(F)cc3)ncn2C2CCN(Cc3ccon3)CC2)n1 | 0.374 |
| CC1(C)S[C@H]2[C@H](NC(=O)[C@@H](N)c3ccc(O)cc3)C(=O)N2[C@H]1C(=O)O | 0.161 |
| CC(C)(NS(=O)(=O)c1ccc2c(Cl)cnc(N=C(N)N)c2c1)C(=O)O | 0.0928 |
| CCS(=O)(=O)N1CCC(C(C)n2c(C)c(C(=O)NCc3c(OC)cc(C)[nH]c3=O)c3ccccc32)CC1 (stereo unspecified) | 0.959 |
| CN1CCN(C(=O)[C@H]2[C@@H](C(=O)O)[C@H]3CC[C@@H]2O3)CC1 | 0.663 |
| CC(=O)N1CCN(c2ccc(NC(=O)Cc3cnc(-c4ccnc(F)c4)c(C)c3)nc2)CC1 | 0.947 |
| O=C(O)CCCCN(CCc1ccccc1OCc1ccc(CCc2ccccc2)cc1)Cc1ccc(C(=O)O)cc1 | 0.773 |
| CC(=O)N[C@H]1[C@H](O[C@@H]2c3ccc(c(Cl)c3)Oc3cc4cc(c3O[C@@H]3O[C@H](CO)[C@@H](O)[C@H](O)[C@H]3NC(=O)CCCCCCCC(C)C)Oc3ccc(cc3Cl)C[C@H]3NC(=O)[C@H](N)c5ccc(O)c(c5)Oc5cc(O)cc(c5)[C@H](NC3=O)C(=O)N[C@H]4C(=O)N[C@H]3C(=O)N[C@@H]2C(=O)N[C@@H](C(=O)O)c2cc(O)cc(O[C@H]4O[C@H](CO)[C@@H](O)[C@H](O)[C@@H]4O)c2-c2cc3ccc2O)O[C@H](CO)[C@@H](O)[C@@H]1O | 1.05 |
| O=C(Nc1cccc(C(F)(F)F)c1)c1cccc2cc(Oc3cc(CO)ncn3)ccc12 | -0.749 |
